About 83,000 compounds went through this panel and 20% of them were active in at least one assay; those are over-represented in the sample as a whole.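 Compound tested at a single concentration for 48 hours in 96-well plates; a percent growth value below 10 was scored as active.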 A number with no mark means an inactive call. The source made the active and inactive calls.
Legend:
Assay in all cases: NCI-60 one-dose screen, 48 h (100 = growth as untreated, 0 = no growth, -100 = all killed)
Conditions in all cases: 10 µM unless noted
NCI-H23 lung = system: NCI-H23 lung
NCI-H226 lung = system: NCI-H226 lung
NCI-H322M lung = system: NCI-H322M lung
HOP-62 NSCLC = system: HOP-62 NSCLC
NCI-H460 lung = system: NCI-H460 lung
HOP-92 NSCLC = system: HOP-92 NSCLC
NCI-H522 lung = system: NCI-H522 lung
A549/ATCC NSCLC = system: A549/ATCC NSCLC
786-0 renal = system: 786-0 renal
COLO 205 colon = system: COLO 205 colon

Structure (SMILES)	growth (NCI-H23 lung)	growth (NCI-H226 lung) [%]	growth (NCI-H322M lung) [%]	growth (HOP-62 NSCLC)	growth (NCI-H460 lung)	growth (HOP-92 NSCLC)	growth (NCI-H522 lung)	growth (A549/ATCC NSCLC)	growth (786-0 renal)	growth (COLO 205 colon)
CCN1CCN(Cc2ccc(NC(=O)Nc3nc(-c4cc(OC)c(OC)c(OC)c4)cs3)cc2C(F)(F)F)CC1	37.6%	56.8	63	49.9%	-1.08% (active)	54.4%	55.9%	26.1%	-50.9% (active)	-68.4% (active)
NC[C@@](O)(c1ccc(Cl)cc1)c1ccc(-c2cn[nH]c2)cc1	27.4%	43.9	10.3	15.2%	23.1%	-1.15% (active)	17.7%	18.3%	6.12% (active)	-22.8% (active)
O=C1NC(=O)C(c2cnc3ccccn23)=C1c1cn2c3c(cc(F)cc13)CN(C(=O)N1CCCCC1)CC2	82.1%	46	72	26.1%	39.1%	83%	38.7%	34.8%	31.1%	26.7%
CNC(=O)c1nn(C)c2c1C(C)(C)Cc1cnc(Nc3ccc(N4CCN(C)CC4)cc3)nc1-2	2.37% (active)	12.3	15.1	-9.46% (active)	7.46% (active)	3.76% (active)	-29.4% (active)	-0.797% (active)	12.3%	-80.1% (active)
COc1cc(N2CCC(N3CCN(C)CC3)CC2)ccc1Nc1ncnc(Nc2ccccc2S(=O)(=O)C(C)C)n1	102%	109	109	86.7%	102%	105%	80.5%	104%	99.7%	99%
CO[C@H]1C[C@@H]2CC[C@@H](C)[C@@](O)(O2)C(=O)C(=O)N2CCCC[C@H]2C(=O)O[C@H]([C@H](C)C[C@@H]2CC[C@@H](O)[C@H](OC)C2)CC(=O)[C@H](C)/C=C(\C)[C@@H](O)[C@@H](OC)C(=O)[C@H](C)C[C@H](C)\C=C/C=C/C=C/1C	51.3%	47.9	43.7	43.8%	31.9%	41.1%	39.4%	35.1%	42.1%	44.3%

— PubChem BioAssay (NCI)
